# Rows were chosen to be rich in hits. Some 28% of all compounds tested hit in one or more screens of this group.
# CYP2C9 inhib – blockers of cytochrome P450 2C9 activity – biochemical, luminescence, ADME assay, primary screen; P11712; CYP2C9 Supersomes, luciferin-H conversion; 20% of 96,000 active; inhibition, % at 5 µM;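 active = blocking of liver enzyme CYP2C9 beyond about 50% at 5 µM, limit read from the data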
# Target sequence (P11712 whole entry, looked up): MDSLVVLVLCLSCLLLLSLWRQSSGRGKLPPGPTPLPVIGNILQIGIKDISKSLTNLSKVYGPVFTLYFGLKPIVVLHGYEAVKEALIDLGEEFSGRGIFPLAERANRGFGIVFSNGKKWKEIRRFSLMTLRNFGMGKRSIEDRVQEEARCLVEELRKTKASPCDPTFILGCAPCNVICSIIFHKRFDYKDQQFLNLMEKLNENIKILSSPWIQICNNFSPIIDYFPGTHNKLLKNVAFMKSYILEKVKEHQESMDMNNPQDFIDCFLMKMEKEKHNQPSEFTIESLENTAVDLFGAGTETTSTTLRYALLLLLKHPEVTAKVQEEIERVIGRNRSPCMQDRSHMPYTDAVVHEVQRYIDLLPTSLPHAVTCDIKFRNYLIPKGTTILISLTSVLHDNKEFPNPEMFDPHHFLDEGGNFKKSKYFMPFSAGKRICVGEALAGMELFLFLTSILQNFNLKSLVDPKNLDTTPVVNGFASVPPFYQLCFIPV
# CD11b adhes enh – enhancers of CD11b/CD18 adhesion to fibrinogen, primary screen, K562 cells, luminescence | Integrin beta-2 (Homo sapiens) + Integrin alpha-M (Homo sapiens), P05107+P11215 | ATPlite luminescence | activation, % at 10 µM | 0.07% of 93,000 active | AID 1499, 2009;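 active = 10 µM primary screen giving 50% or more activity, confirmed by 40% or more on retest at that dose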
# Mac1 fbg inh – inhibitors of CD11b/CD18 adhesion to fibrinogen, primary screen, K562 cells, luminescence | ATPlite luminescence; Mn2+ added to activate the integrin | 0.54% of 93,000 active | Integrin beta-2 (Homo sapiens) + Integrin alpha-M (Homo sapiens), P05107+P11215 | inhibition, % at 10 µM;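 active = primary inhibition of 50% or more at 10 µM, then 40% or more on retest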
# CYP2C19 act – human CYP2C19 activators, primary screen, biochemical, luminescence | activation factor at 5 µM | recombinant CYP2C19, luciferin-H EGE luminescence; stronger effect = higher value; 0 = fully inhibited enzyme, 1 = untreated enzyme | Cytochrome P450 2C19 (Homo sapiens), P33261 | 96,000 tested, under 10 active;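 active = activation factor of at least 2 at 5 µM in the primary screen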;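 also: 0 = wells with 2.5 mM tranylcypromine and 1 = vehicle-only wells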
# CYP2C19 inhib – blockers of cytochrome P450 2C19 activity – biochemical, luminescence, ADME assay, primary screen; P33261; CYP2C19 Supersomes, luciferin-H EGE luminescence, 30 min; 21% of 96,000 active; AID 778, 2007; inhibition, % at 5 µM;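 active = CYP2C19 inhibition above a set limit at 5 µM in the primary screen, cut at about 50% in these data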;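 also: plate controls were negative control wells for no effect and 2.5 mM tranylcypromine positive control for full effect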
# CYP2C9 act – human CYP2C9 activators, primary screen, biochemical, luminescence; recombinant CYP2C9, luciferin-H conversion; stronger effect = higher value; factor 1 = untreated enzyme, 0 = blocked; AID 1024, 2008; activation factor at 5 µM; Cytochrome P450 2C9 (Homo sapiens), P11712; 1.4% of 96,000 active;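 active = activation factor of 2 or more for CYP2C9 at a 5 µM dose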;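 also: 0 = sulfaphenazole-blocked wells and 1 = vehicle-only wells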
# An asterisk follows results filed as active; . = no result shown.
SMILES,CYP2C9 inhib,CD11b adhes enh,Mac1 fbg inh,CYP2C19 act,CYP2C19 inhib,CYP2C9 act
CN(Cc1ccccc1)c1ccc(S(=O)(=O)N2CCOCC2)cn1,-37.0,1.5,-33.3,0.7,29.5,1.4
CC(C)(C)n1nnnc1C(c1cccc(C#N)c1)N1CCC(Cc2ccccc2)CC1 (centres undefined),83.3*,.,.,0.3,65.8*,0.2
COc1ccc(NCC(=O)Nc2ccc(C#N)cc2)cc1Cl,69.1*,0.3,-5.8,0.3,68.6*,0.3
CCCCc1[nH]nc2c1C1(C(=O)N(CC)c3ccccc31)C(C#N)=C(N)O2 (centres undefined),-10.2,-2.8,-7.0,1,-2.7,1.1
FC(F)(F)c1nnc2c(Sc3ccccc3)nc3ccc(Cl)cc3n12,25.9,.,.,0.5,50.5*,0.7
Cc1ccc(OCCn2c(C3CC(=O)N(Cc4ccccc4)C3)nc3ccccc32)cc1 (centres undefined),84.0*,-7.4,11.0,0.7,33.2,0.2
Cc1nnc(NC(=O)C2COc3ccccc3O2)s1 (centres undefined),85.5*,0.0,-6.5,0.5,45.1,0.1
CCN(CC)S(=O)(=O)c1ccc(NC2c3ccccc3C(=O)N2Cc2ccco2)cc1 (centres undefined),92.2*,-1.9,-8.3,0.6,41.1,0.1
CCOC(=O)c1cccc(NC2c3ccccc3C(=O)N2Cc2ccco2)c1 (centres undefined),43.6,-9.7,55.6,0.6,39.4,0.6
CCOC(=O)c1sc2ncnc(N3CCN(c4ccc(OC)cc4)CC3)c2c1C,19.9,-1.1,10.5,0.8,15.2,0.8
CCn1c2ccccc2c2cc(NC(=O)COc3ccc(OC)cc3)ccc21,-19.2,.,.,0.4,64.6*,1.2
O=C(NCc1ccc2c(c1)OCO2)c1ccc2snnc2c1,64.6*,-2.1,-4.1,0.3,66.0*,0.4
CCOc1ccc(NC(=O)CSc2nnc(C34CC5CC(CC(C5)C3)C4)n2C)cc1,43.0,6.8,-6.2,0.8,23.2,0.6
NC(=O)C1(N2CCCCC2)CCN(C(=O)CSc2nc3ccccc3s2)CC1,79.1*,-4.9,14.1,0.2,78.1*,0.2
CCOc1ccccc1N(CC(=O)Nc1ccc(C)cc1)S(C)(=O)=O,39.6,-0.2,-16.6,0.3,70.8*,0.6
CN(C)CCN1C(=O)c2oc3ccc(Cl)cc3c(=O)c2C1c1cccc(Br)c1 (centres undefined),28.0,12.9,-6.4,0.9,6.9,0.7
O=C(Cc1cccs1)N1CCN(c2nc(-c3ccc(Cl)cc3)cs2)CC1,90.8*,-2.1,51.0,0.3,65.1*,0.1
O=C(Nc1cccc(O)c1)c1ccc(Br)c(S(=O)(=O)N2CCCCC2)c1,4.9,2.3,7.3,1,0.4,1
COc1ccccc1C1=NOC(COC(=O)c2ccc3ccccc3n2)C1 (centres undefined),-120.9,0.2,-1.1,0.7,35.0,2.2*
CCOc1ccc(NC(=S)N(Cc2ccc(N(C)C)cc2)Cc2ccco2)cc1,62.7*,.,.,0.5,49.7,0.4
Cc1ccc(NC(=O)c2sc3nc[nH]c(=O)c3c2C)c(C)c1,-24.2,.,.,1,2.8,1.2
C=CCn1c(SCC(=O)Nc2cc3oc4ccccc4c3cc2OC)nnc1-c1cnccn1,95.0*,12.6,10.8,0.2,75.2*,0.1
COc1cccc2c1OC1(C)CC2/C(=C(\C)O)C(=O)N1 (centres undefined),-1.7,3.8,2.7,1.1,-8.0,1
COC(=O)C1=C(C)N(CC(C)C)C(=O)/C1=C\c1cccs1,28.0,0.9,-17.3,0.7,31.3,0.7
O=C1CN(C(=O)COC(=O)CCC(=O)c2ccc3c(c2)OCCO3)c2ccccc2N1,-10.2,-1.8,9.3,0.9,10.7,1.1
SMILES,CYP2C9 inhib,CD11b adhes enh,Mac1 fbg inh,CYP2C19 act,CYP2C19 inhib,CYP2C9 act
Cc1cccc(N(C(=O)c2ccc(Cl)cc2)C2CS(=O)(=O)CC2OC(=O)c2ccc(Cl)cc2)c1 (centres undefined),40.1,-5.9,0.7,1,3.6,0.6
CCCC1Cc2nc(N3CCCCC3)c(C#N)cc2CO1 (centres undefined),86.2*,1.3,4.2,0.3,73.2*,0.1
CC(C)N1CC(O)=C(c2nc3ccccc3[nH]2)C1=N,-1.5,-4.5,6.7,0.5,54.5*,1
O=C(O)CSc1nnc(-c2cccnc2)n1Cc1ccccc1,-6.0,1.8,-9.4,1.1,-8.9,1.1
Cc1ccc(C(=O)ON=C2CCN(S(=O)(=O)c3ccccc3)CC2)cc1,-2.9,.,.,0.9,12.3,1
CCNC(=S)NNC(=O)c1cc(-c2cccc(OCC)c2)nc2ccccc12,84.1*,-5.2,31.3,0.6,37.6,0.2

# From PubChem
